This is an account of results in PubChem BioAssay (Tox21).

Where “and” joins values, the source holds several entries; their conditions need not be identical. Equal entries are not always repeated. Inconclusive results are not listed. A structure can be active in one record and inactive in another. Calls of active or inactive are those of the source. Unless noted, calls come from the whole dose curve.

Assay [1] can be described thus: Nuclear factor erythroid 2-related factor 2/antioxidant responsive element (Nrf2/ARE) small molecule agonists: luciferase reporter gene qHTS assay in human keratinocytes (AID 1919969). Note: nearly all actives have a fitted effect of over 35% in size.
In assay [2] the target is Gonadotropin-releasing hormone receptor (Homo sapiens) (UniProt P30968). As to the kind of experiment: Human gonadotropin-releasing hormone receptor (GnRHR) small molecule agonists, calcium flux assay in GnRHR-HEK293 cells (AID 1920063). Note: nearly all actives have a fitted effect of over 35% in size. In a few lines: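 Agonist mode: compounds at 15 concentrations, in triplicate, went onto calcium dye-loaded GnRHR-HEK293 cells. Intracellular calcium was then followed as 480/540 nm fluorescence at 1 s intervals over 3 min.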
For orientation: Calcium assays in cells follow changes in intracellular calcium, usually with a dye or a luminescent sensor.

Assay [3] has as its target KiSS-1 receptor (Homo sapiens) (UniProt Q969F8). Briefly: Human kisspeptin (KISS1R) small molecule agonists, calcium flux assay in KISS1R-HEK293 cells (AID 1920064; active = well fitted activation curve with a large enough effect in the repeat runs). The gist of the method:
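Agonist mode: intracellular calcium rise tracked at 1 s intervals over 3 min (480/540 nm) immediately after compound addition to dye-loaded KISS1R-HEK293 stable cells. Each compound tested at 15 concentrations in triplicate.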

A short description of assay [4]: G protein-coupled receptor (GPCR) small molecule agonists, calcium flux assay: HEK293 wild type cell line counter screen (AID 1920065). In a few lines: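 Calcium flux counter screen: compound added in agonist mode at 15 concentrations in triplicate to dye-loaded parental HEK293 cells. Fluorescence (480/540) read kinetically for 3 min; ATP served as positive control.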

The nature of assay [5]: p53 small molecule agonists, cell-based qHTS assay with human liver microsomes: qHTS cell viability counter screen (AID 1963579). Note: nearly all actives have a fitted effect of over 45% in size. Note: potency is the fitted concentration of half-maximal effect. The gist of the method: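 p53RE-bla cells (4,000/well) were pre-incubated 5 h at 37 C, then given compounds in DMSO plus human liver microsomes (0.5 mg/mL final) and NADPH (0.5 mg/mL final) for 16 h at 37 C. Viability was read by CellTiter-Glo luminescence.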
(qHTS replaces the single test concentration by a dilution series.)

Assay [6] can be described thus: p53 small molecule agonists, cell-based qHTS assay with rat liver microsomes: qHTS cell viability counter screen (AID 1963580). Note: nearly all actives have a fitted effect of over 45% in size. In a few lines: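 Cytotoxicity counter screen: intracellular ATP measured by CellTiter-Glo luminescence in the same wells as the beta-lactamase reporter read, on HCT-116 p53RE-bla cells exposed 16 h at 37 C to compounds with rat liver microsomes and NADPH, each 0.5 mg/mL final.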

The nature of assay [7]: p53 small molecule agonists, cell-based qHTS assay: qHTS cell viability counter screen (AID 1963581). Note: nearly all actives have a fitted effect of over 45% in size. The gist of the method:
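Counter screen read by CellTiter-Glo luminescence (ATP content, 30 min at room temperature), run in the same wells as the beta-lactamase reporter read. HCT-116 p53RE-bla cells saw compounds for 16 h at 37 C.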

Assay [8] is described as follows: cAMP Responsive Elements (CRE) small molecule agonists, cell-based qHTS assay (AID 1963590). In a few lines:
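Agonist mode: compound added to CRE-bla HEK 293T cells (2,000/well, 18 h after plating) for 3 h at 37 C/5% CO2. Reporter activity detected via FRET beta-lactamase substrate, 2 h room-temperature loading.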

A short description of assay [9]: cAMP Responsive Elements (CRE) small molecule antagonists, cell-based qHTS assay (AID 1963591; active = well fitted inhibition curve with a large enough effect in the signal ratio in the repeat runs, not every such curve was filed as active; the % refers to the signal ratio). The gist of the method:
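Antagonist mode: compounds are added alongside the adenylyl cyclase activator NKH477 (0.25 uM final) to CRE-bla HEK293T cells for 3 h. LiveBLAzer FRET substrate, 2 h at room temperature, reports bla expression.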

The target in assay [10] is Beta-2 adrenergic receptor (Homo sapiens) (UniProt P07550). As to the kind of experiment: Adrenergic beta2 receptor (ADRB2) small molecule antagonists, cell-based qHTS assay (AID 1963592). Note: series mostly up to about 92 µM; nearly all actives have a fitted effect of over 50% in size. The gist of the method: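 Assay format: CHO-ADRB2 cells, 18-20hr seeding at 37C/5% CO2, then compound plus 1nM isoproterenol agonist mix for 0.5hr RT. Homogeneous time-resolved fluorescence cAMP detection after 1hr, expressed as 665/615 nm ratio.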

Assay [11] has the same target. Briefly: Adrenergic beta2 receptor (ADRB2) small molecule agonists, cell-based qHTS assay (AID 1963593).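 Note: CHO cells stably overexpressing human ADRB2.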 The gist of the method:
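CHO cells stably over-expressing ADRB2 were plated overnight at 37C, then dosed with compounds plus a stimulation mix containing 100uM IBMX and 25uM Ro-20-1724 for 0.5hr at room temperature. cAMP was measured by HTRF competition, 1hr.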

The target in assay [12] is D(2) dopamine receptor (Homo sapiens) (UniProt P14416). Briefly: Dopamine D2 receptor (DRD2) small molecule agonists, cell-based qHTS assay (AID 1963594). Note: nearly all actives have a fitted effect of over 35% in size. The gist of the method:
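HEK293 cells stably expressing human DRD2, pre-treated with PDE inhibitor Ro20-1724 (0.1 mM final) and compound 10 min at room temperature, then stimulated with NKH477 (200nM […]) for 30 min. cAMP read by HTRF (665/620 nm).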

Assay [13] has the same target. As to the kind of experiment: Dopamine D2 receptor (DRD2) small molecule antagonists, cell-based qHTS assay (AID 1963595; active = well fitted inhibition curve with a large enough effect in the signal ratio in the repeat runs, with a control signal flat; the % refers to the signal ratio). The gist of the method: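 HTRF cAMP read-out at 665 and 620 nm emission (340 nm excitation). Antagonist mode: compounds were tested against 12 nM quinpirole in DRD2-HEK293 cells, with 200 nM NKH477 raising cAMP and 0.1 mM Ro20-1724 blocking its breakdown.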

Assay [14] can be described thus: p53 small molecule agonists, cell-based qHTS assay with human liver microsomes (AID 1963577). In a few lines:
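p53RE-bla reporter cells were pre-incubated 5 h at 37 C, then treated with compounds plus human liver microsomes (0.5 mg/mL final) and NADPH (0.5 mg/mL final) for 16 h at 37 C. Beta-lactamase activity was read by LiveBLAzer fluorescence after 2 h at room temperature.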

A short description of assay [15]: p53 small molecule agonists, cell-based qHTS assay with rat liver microsomes (AID 1963578). In a few lines: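 p53RE-bla cells were exposed to compounds together with rat liver microsomes (0.5 mg/mL final) and NADPH (0.5 mg/mL final) for 16 h at 37 C, then read by LiveBLAzer beta-lactamase fluorescence after 2 h at room temperature.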
Assay [16] is described as follows: p53 small molecule agonists, cell-based qHTS assay (AID 1963582; active = well fitted activation curve with a large enough effect in the signal ratio in the repeat runs, not every such curve was filed as active; the % refers to the signal ratio; note: potency is the fitted concentration of half-maximal effect). In a few lines: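 Read-out is beta-lactamase FRET fluorescence after 2 h at room temperature with LiveBLAzer B/G substrate. p53 response element-bla cells were treated 16 h at 37 C with compounds in DMSO, added 5 h after seeding.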
Assay [17] has as its target 5-hydroxytryptamine receptor 2A (Homo sapiens) (UniProt P28223). As to the kind of experiment: 5-hydroxytryptamine receptor 2A (HTR2A) small molecule antagonists, cell-based qHTS assay (AID 1963586). Note: nearly all actives have a fitted effect of over 45% in size. In a few lines:
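CHO cells stably expressing human HTR2A were plated for 18 h at 37 C, then loaded with calcium dye for 1 h. Compounds were preincubated 5 min at room temperature before DOI (4 nM solution) was added. Kinetic fluorescence was read for 3 min.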

For assay [18], the target named is Muscarinic acetylcholine receptor M1 (Homo sapiens) (UniProt P11229). Briefly: Cholinergic receptor muscarinic 1 (CHRM1) small molecule antagonists, cell-based qHTS assay (AID 1963588). Note: nearly all actives have a fitted effect of over 40% in size. The gist of the method:
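Compounds were tested at 15 concentrations in three independent runs. Dye-loaded CHRM1-CHO cells were exposed 5 min at room temperature before stimulation by acetylcholine added at 50nM. Intracellular calcium was read kinetically on FDSS for 3 min.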

Assay [19] has the same target. Briefly: Cholinergic receptor muscarinic 1 (CHRM1) small molecule agonists, cell-based qHTS assay (AID 1963589). Note: nearly all actives have a fitted effect of over 35% in size. In a few lines:
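Agonist-mode calcium-flux screen: compounds at 15 concentrations, three independent runs, were pin-transferred onto dye-loaded human CHRM1-CHO cells. Fluorescence was then recorded kinetically every second over minutes.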

Assay [20] has as its target 5-hydroxytryptamine receptor 2A (Homo sapiens) (UniProt P28223). As to the kind of experiment: 5-hydroxytryptamine receptor 2A (HTR2A) small molecule agonists, cell-based qHTS assay (AID 1963587). Note: nearly all actives have a fitted effect of over 30% in size. The gist of the method: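 CHO cells stably expressing human HTR2A, plated 18 h, loaded with calcium dye 1 h at 37 C. Agonist mode: compounds added and intracellular calcium fluorescence recorded kinetically for 2 min at 1 sec intervals.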

Sequence of 5-hydroxytryptamine receptor 2A (Homo sapiens) (P28223 whole entry, looked up): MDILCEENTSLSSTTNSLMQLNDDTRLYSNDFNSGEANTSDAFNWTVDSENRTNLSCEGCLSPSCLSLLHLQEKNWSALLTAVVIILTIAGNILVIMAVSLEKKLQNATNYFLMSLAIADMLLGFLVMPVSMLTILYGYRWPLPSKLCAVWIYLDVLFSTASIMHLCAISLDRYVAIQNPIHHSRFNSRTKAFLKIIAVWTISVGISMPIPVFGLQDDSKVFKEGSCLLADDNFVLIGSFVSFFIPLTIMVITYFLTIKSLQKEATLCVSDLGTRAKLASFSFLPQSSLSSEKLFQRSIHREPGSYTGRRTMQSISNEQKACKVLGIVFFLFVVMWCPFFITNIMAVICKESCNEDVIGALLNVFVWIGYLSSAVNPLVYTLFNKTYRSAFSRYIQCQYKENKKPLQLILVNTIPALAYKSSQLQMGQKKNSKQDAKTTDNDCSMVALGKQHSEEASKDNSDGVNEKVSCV
Sequence of KiSS-1 receptor (Homo sapiens) (Q969F8 whole entry, looked up): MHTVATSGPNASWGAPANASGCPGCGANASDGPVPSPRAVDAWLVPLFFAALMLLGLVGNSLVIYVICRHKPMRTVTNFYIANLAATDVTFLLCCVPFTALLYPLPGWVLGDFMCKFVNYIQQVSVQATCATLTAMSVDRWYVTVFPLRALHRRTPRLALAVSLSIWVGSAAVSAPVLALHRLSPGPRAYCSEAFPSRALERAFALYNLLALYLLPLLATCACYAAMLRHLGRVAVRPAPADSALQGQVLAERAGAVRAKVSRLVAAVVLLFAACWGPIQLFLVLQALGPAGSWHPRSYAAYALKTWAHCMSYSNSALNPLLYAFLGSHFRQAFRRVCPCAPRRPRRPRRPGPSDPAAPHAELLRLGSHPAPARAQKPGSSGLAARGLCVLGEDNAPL
Sequence of Muscarinic acetylcholine receptor M1 (Homo sapiens) (P11229 whole entry, looked up): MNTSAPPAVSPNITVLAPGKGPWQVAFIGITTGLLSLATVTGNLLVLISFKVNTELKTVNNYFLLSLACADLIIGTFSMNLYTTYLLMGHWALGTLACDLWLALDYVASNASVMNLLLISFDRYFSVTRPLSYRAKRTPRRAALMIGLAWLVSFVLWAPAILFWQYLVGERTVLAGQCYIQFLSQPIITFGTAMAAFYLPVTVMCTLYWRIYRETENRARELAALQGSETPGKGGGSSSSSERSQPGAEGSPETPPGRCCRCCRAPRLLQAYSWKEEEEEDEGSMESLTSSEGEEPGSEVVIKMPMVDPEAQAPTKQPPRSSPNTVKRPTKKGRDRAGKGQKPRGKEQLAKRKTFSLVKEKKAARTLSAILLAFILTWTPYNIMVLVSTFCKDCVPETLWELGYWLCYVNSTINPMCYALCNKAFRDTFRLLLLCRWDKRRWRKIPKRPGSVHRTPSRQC
Sequence of Gonadotropin-releasing hormone receptor (Homo sapiens) (P30968 whole entry, looked up): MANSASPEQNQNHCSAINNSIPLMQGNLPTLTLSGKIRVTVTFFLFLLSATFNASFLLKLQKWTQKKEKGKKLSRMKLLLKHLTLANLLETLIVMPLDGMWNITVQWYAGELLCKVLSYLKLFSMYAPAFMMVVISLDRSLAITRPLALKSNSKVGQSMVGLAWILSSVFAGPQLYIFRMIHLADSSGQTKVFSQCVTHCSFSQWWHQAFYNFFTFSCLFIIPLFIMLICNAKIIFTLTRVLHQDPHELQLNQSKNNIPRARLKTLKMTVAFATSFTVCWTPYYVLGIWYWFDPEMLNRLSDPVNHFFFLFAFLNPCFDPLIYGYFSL
Sequence of Beta-2 adrenergic receptor (Homo sapiens) (P07550 whole entry, looked up): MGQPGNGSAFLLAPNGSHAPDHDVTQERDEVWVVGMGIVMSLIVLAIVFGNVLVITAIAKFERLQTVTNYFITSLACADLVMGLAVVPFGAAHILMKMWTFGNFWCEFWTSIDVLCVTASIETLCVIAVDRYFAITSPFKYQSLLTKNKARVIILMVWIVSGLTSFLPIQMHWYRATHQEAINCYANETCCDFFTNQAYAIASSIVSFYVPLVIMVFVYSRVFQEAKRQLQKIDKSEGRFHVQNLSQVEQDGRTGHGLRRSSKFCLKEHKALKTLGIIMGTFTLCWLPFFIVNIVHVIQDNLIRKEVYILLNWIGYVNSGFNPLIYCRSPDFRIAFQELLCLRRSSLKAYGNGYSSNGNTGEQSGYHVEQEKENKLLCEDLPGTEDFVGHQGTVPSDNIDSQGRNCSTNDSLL
Sequence of D(2) dopamine receptor (Homo sapiens) (P14416 whole entry, looked up): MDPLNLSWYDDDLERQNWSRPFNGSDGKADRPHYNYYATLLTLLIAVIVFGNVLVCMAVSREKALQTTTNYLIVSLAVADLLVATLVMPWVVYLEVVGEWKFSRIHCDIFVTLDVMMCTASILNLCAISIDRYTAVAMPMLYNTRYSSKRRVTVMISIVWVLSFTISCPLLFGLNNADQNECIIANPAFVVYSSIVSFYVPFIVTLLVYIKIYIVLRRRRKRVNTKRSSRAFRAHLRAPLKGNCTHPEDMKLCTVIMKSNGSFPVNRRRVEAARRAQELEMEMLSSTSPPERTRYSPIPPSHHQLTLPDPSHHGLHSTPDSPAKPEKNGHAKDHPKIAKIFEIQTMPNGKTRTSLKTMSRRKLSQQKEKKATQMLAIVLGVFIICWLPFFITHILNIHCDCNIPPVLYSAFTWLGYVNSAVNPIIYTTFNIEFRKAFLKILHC

Take `CN(C)/N=N/c1nc[nH]c1C(N)=O`: the Potency result in assay [1], in assay [2], in [3], in assay [4], in assay [5] and in assay [6] was “inactive” in each case. For the same compound, the Potency result in [7], in assay [8], in [9], in assay [10], in [11] and in assay [12] was “inactive” in each case. Besides, in assay [13], the Potency entry is “inactive”.
For the compound `CO[C@@H]1[C@@H](O[C@@H]2O[C@H](C)[C@@H](O[C@H]3C[C@@](C)(O)[C@@H](O)[C@H](C)O3)[C@H](N(C)C)[C@H]2O)[C@@H](CC=O)C[C@@H](C)[C@@H](O[C@@H]2CC[C@H](N(C)C)[C@@H](C)O2)/C=C/C=C/C[C@@H](C)OC(=O)C[C@H]1OC(C)=O`, the Potency entry in [1], in assay [2], in [3], in [4], in assay [14] and in assay [15] was “inactive” each time. The Potency result in assay [6], in assay [7], in [16], in assay [17], in assay [18] and in [19] was “inactive” each time. In addition, the Potency entry in assay [8], in assay [9] and in assay [12] was “inactive” throughout.
`CC(=O)O[C@]1(C(C)=O)CC[C@H]2[C@@H]3C=C(C)C4=CC(=O)CC[C@]4(C)[C@H]3CC[C@@]21C`: the Potency entry in [1], in assay [2], in [3], in assay [4], in assay [14] and in assay [15] was “inactive” each time. Further, the Potency entry in assay [5], in assay [6], in [7], in [16], in [10] and in [11] was “inactive” throughout. For the same compound, the Potency entry in assay [12] and in [13] was “inactive” in each case.
In the case of `CCN(CC)c1ccc2c(C)cc(=O)oc2c1`, the Potency entry in [1], in [2], in [3], in assay [4], in assay [5] and in assay [6] was “inactive” each time. Moreover, the Potency entry in [7], in [17], in [20], in [18], in assay [10] and in [11] was “inactive” in each case. For the same compound, the Potency entry in assay [12] and in assay [13] was “inactive” each time. Further, the Potency in [16] was 25.9 µM (active) and 32.4 µM (active).
Consider `NCc1ccccc1Sc1ccccc1CO`, for which the Potency result in assay [1], in assay [2], in [4], in assay [14], in assay [15] and in assay [5] was “inactive” each time. The Potency result in assay [6], in assay [7], in assay [16], in assay [17], in [20] and in [18] was “inactive” throughout. Further, the Potency result in assay [19], in [8], in assay [10], in assay [12] and in assay [13] was “inactive” throughout.
For the compound `CC(C)(C)CC(C)(C)c1ccc(OCCOCC[N+](C)(C)Cc2ccccc2)cc1`, the Potency entry in assay [1], in assay [2], in assay [4], in [14], in assay [15] and in [6] was “inactive” each time. For the same compound, the Potency result in assay [7], in assay [16], in assay [9] and in assay [12] was “inactive” in each case. In assay [5], the Potency was 20.4 µM (active) and inactive.
For `OC[C@H]1O[C@@H]2O[C@H]3[C@H](O)[C@@H](O)[C@@H](O[C@H]4[C@H](O)[C@@H](O)[C@@H](O[C@H]5[C@H](O)[C@@H](O)[C@@H](O[C@H]6[C@H](O)[C@@H](O)[C@@H](O[C@H]7[C@H](O)[C@@H](O)[C@@H](O[C@H]1[C@H](O)[C@H]2O)O[C@@H]7CO)O[C@@H]6CO)O[C@@H]5CO)O[C@@H]4CO)O[C@@H]3CO`, the Potency result in assay [1], in assay [3], in assay [4], in assay [5], in [6] and in assay [7] was “inactive” each time. Moreover, the Potency entry in assay [8], in assay [9], in [10], in [11] and in assay [12] was “inactive” each time.
Turning to `CC(=C(CCOC(=O)C(C)C)SSC(CCOC(=O)C(C)C)=C(C)N(C=O)Cc1cnc(C)nc1N)N(C=O)Cc1cnc(C)nc1N`, the Potency result in assay [1], in assay [2], in [4], in assay [14], in [15] and in assay [5] was “inactive” throughout. Further, the Potency entry in [6], in [7], in assay [16], in [17], in assay [20] and in assay [18] was “inactive” throughout. Also, the Potency result in assay [19], in assay [8], in [9], in assay [10] and in [12] was “inactive” in each case.
For the compound `CCC(C)(Oc1ccc(C2(c3ccc(OC(C)(CC)C(=O)O)cc3)CCCCC2)cc1)C(=O)O` (stereo not given), the Potency entry in assay [2], in [3], in assay [4], in [14], in assay [15] and in assay [5] was “inactive” each time. Besides, the Potency entry in assay [6], in assay [7], in assay [16], in assay [17], in [20] and in assay [18] was “inactive” throughout. The Potency entry in assay [19], in assay [9], in assay [10], in assay [11] and in assay [12] was “inactive” each time.
